Reference: PubChem BioAssay AID504444 (National Center for Advancing Translational Sciences (NCATS), 2011)
Out of some 360,000 compounds screened, about 7,500 (2.1%) were called active. Roughly 20% stayed inconclusive and do not appear here. This is one part of a sample in which actives are shown more often than they occur. Unmarked numbers belong to inactive results. The call rests on the fitted dose curve; in most records, active means well fitted inhibition curve with a large enough effect; inconclusive means small, poorly fitted or top-dose-only effect, or effect the other way; inactive means flat fitted curve, though single readings scatter.

Assay: Nrf2 qHTS screen for inhibitors; further: nearly all actives have a fitted effect of over 60% in size
Settings: A549 ARE-Fluc reporter, luciferase luminescence, 18-24 h; series mostly up to 46 µM; activity change, negative = inhibition: at the top concentration
Summary of the method: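 Quantitative HTS in A549 cells stably bearing an antioxidant response element-firefly luciferase construct. Inhibition of Nrf2-driven transcription was scored by luminescence after 18-24 h of compound exposure at 37 °C.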
On the % scale 0 is the no-effect control and ±100 the full control effect; potency means the concentration at half of the fitted maximal effect.

Structure (SMILES) | activity change, negative = inhibition | Potency
Cc1ccccc1CS(=O)(=O)CC1Nc2ccc(C(=O)NCc3ccc(Cl)cc3)cc2NC1=O (stereo unspecified) | 21.9% | –
CCOC(=O)Cc1csc(NC(=O)Nc2ccccc2)n1 | 5.68% | –
O=C(Nc1ccccc1)Oc1cccc2cccnc12 | 5.41% | –
Cc1ccc(F)cc1NC(=O)CCSc1nc(-c2ccco2)cc(C(F)(F)F)n1 | -13.2% | –
COc1ccccc1Nc1nc(N)nc(N)c1S(=O)(=O)c1ccccc1 | 1.76% | –
Cc1cccc(-n2c(SCC(N)=O)nc3c(oc4ccccc43)c2=O)c1 | 1.69% | –
COCCNC(=O)c1ccc(N2CCC3(CC2)OCCO3)c([N+](=O)[O-])c1 | -5.47% | –
O=C(CNC(=O)c1ccc(Cl)cc1Cl)OC(C(=O)Nc1cc(C(F)(F)F)ccc1Cl)c1ccccc1 (stereo unspecified) | 7.1% | –
COc1ccc(CCNC(=O)c2ccc(NC(=O)CC3SC(N4CCCCC4)=NC3=O)cc2)cc1OC (stereo unspecified) | -4.44% | –
CC(=O)Nc1nc2ccccc2n1Cc1ccc(C)cc1 | – | 18.4 µM (active)
Cc1ccc(CNC(=O)c2cc(-c3ccccc3C)n(CC3CC(c4cccc([N+](=O)[O-])c4)=NO3)n2)cc1 (stereo unspecified) | -13.2% | –
CN(C)CCCNC(=O)/C=C/c1ccc(OCc2c(F)cccc2Cl)cc1 | – | 20.6 µM (active)
COc1ccc(S(=O)(=O)NCc2cccnc2)cc1NC(=O)c1ccc(C)cc1 | -15.4% | –
COc1cc(OC)cc(-c2c(-c3ccc(F)cc3)c3cc(-c4ccc5cc[nH]c5c4)ccc3n2C)c1 | -11.2% | –
COc1ccccc1NC(=O)C(=O)c1cc(C)n(-c2ccccc2F)c1C | 23.5% | –
COc1cc(C2CC(=O)Oc3cc(OC)c(OC)c(OC)c32)cc(OC)c1OC (stereo unspecified) | -9.18% | –
COc1ccc(OC)c(NC(=O)CN2CCCN(Cc3cc(C)ccc3C)S2(=O)=O)c1 | 13% | –
O=C(Cn1c(-c2cccs2)cc2ccccc21)NCCc1ccc(Cl)cc1 | -13.9% | –
CSCCC(NC(=O)COc1ccccc1)C(=O)OCc1ccc(Cl)cc1 (stereo unspecified) | -14.7% | –
CC[C@]1(C(=O)OC)[C@H]2C(=O)N(Cc3ccccc3)C(=O)[C@H]2[C@H]2CN=C(SCc3ccc(C#N)cc3)N21 | -2.24% | –
COc1cccc(CNc2ncc(-c3ccccc3)n2C)c1 | 0.973% | –
COc1ccc(N2CCN(C(=O)CCSCc3ccccc3F)CC2)cc1 | -0.889% | –
Cc1cc(OCC(=O)NCC2(N(C)C)CCCCC2)cc(C)c1Cl | 13.5% | –
COc1ccc(-c2onc(C)c2C)cc1S(=O)(=O)NCc1cccs1 | -14.2% | –

Structure (SMILES) | activity change, negative = inhibition | Potency
Cc1cc2c(s1)c1cnn(Cc3c(F)cccc3Cl)c(=O)c1n2C | 16.9% | –
O=C(c1cc(C(=O)N2CCN(c3ccc(F)cc3)CC2)cc([N+](=O)[O-])c1)N1CCN(c2ccc(F)cc2)CC1 | – | 18.4 µM (active)
CC(=NNC(=O)c1ccncc1)c1ccc(Cl)c(Cl)c1 | -1.76% | –
COc1ccccc1Nc1c2c(nc3ccc(NC(=O)/C=C/c4cc(OC)c(OC)c(OC)c4)cc13)CCCC2 | 4.54% [at 9.27 µM] | –
Cc1[nH]c(=O)c(C(=O)/C=C/c2ccccc2)c2c1CCCC2 | – | 20.6 µM (active)
COc1ccc(CCNc2nc(-c3ccc(F)cc3)cc(C(F)(F)F)n2)cc1OC | 8.32% [at 9.27 µM] | –
O=C(CN1C(=O)NC2(CCCCCC2)C1=O)Nc1ccc([N+](=O)[O-])cc1 | -1.58% | –
CCOc1ccc(CCNC(=O)c2cc3c(=O)n(C)c4ccccc4c3n2C)cc1 | -11.9% | –
COc1ccc(CNC(=O)c2ccc(NC(=O)N3CC4CCCN4c4ccccc43)cc2)cc1 (stereo unspecified) | -10.6% | –
CC(=O)c1ccc(NC(=O)CSc2nc3ccccc3c(=O)n2CCCN2CCOCC2)cc1 | 8.57% | –
COc1cc(/C=N/NC(=O)Nc2ccccc2)ccc1OCCOc1ccccc1C | – | 14.6 µM (active)
O=C(CCCC(=O)N1CCN(c2cccc(Cl)c2)CC1)c1ccccc1 | -13.1% | –
O=C(NCC1CCCCC1)NCC1CCCCC1 | 6.58% | –
Cc1cc(C)n2ncc(C(=O)N3CCCC3)c2n1 | 14.2% | –
COc1ccc(N(C)C(=O)C2CCN(S(=O)(=O)c3cccc4nsnc34)CC2)cc1 | – | 8.2 µM (active)
COc1ccc(CN2CCN(C(=O)c3cc(C4CC4)nn3-c3ccccc3)CC2)cc1F | -18.2% | –
CC(C)(C)Nc1nc(-c2ccccn2)nc2ccccc12 | – | 20.6 µM (active)
CCOC(=O)c1c(-c2ccccc2)oc2cc(Br)c(O)c(C=O)c12 | – | 20.6 µM (active)
O=C(/C=C/c1ccccc1)c1ccccc1O | – | 3.66 µM (active)
COc1ccc2cc(C3=CC(=O)C[C@H](c4ccc5c(c4)OCO5)C3)ccc2c1 | -11.8% | –
CCCn1c2ccccc2c2cnn(CC(=O)N(CC)c3cc(C)ccc3C)c(=O)c21 | -4.38% | –
Cc1ccc(Cl)cc1NC(=O)c1ccccn1 | 25.8% | –
COc1ccc(C)cc1S(=O)(=O)N1CCN(S(=O)(=O)c2cc(C(=O)O)ccc2C)CC1 | 4.87% | –
CCOC(=O)c1ccccc1C(=O)N1CCOCCOCCOCC1 | 14.3% | –

Structure (SMILES) | activity change, negative = inhibition | Potency
N#Cc1nc(Cc2cccc3ccccc23)oc1NCc1ccc2c(c1)OCO2 | -27.6% | –
O=C(NCCNc1ccccc1[N+](=O)[O-])c1ccccc1F | 23.8% | –
O=C(NCc1nnc(C(=O)Nc2ccc(C(F)(F)F)cc2Cl)o1)c1ccccc1 | 13.5% | –
COc1cc(C(=O)CCc2ccc3c(c2)OCO3)cc(OC)c1OC | 0.0369% | –
COc1ccc(CCC(=O)Nc2ccc(Cl)c(S(=O)(=O)N3CCOCC3)c2)cc1OC | – | 18.4 µM (active)
CCOc1ccccc1NC(=O)COc1ccc(S(=O)(=O)N2CCCC2)cc1 | 8.32% | –
CC1CCc2[nH]c3ccc(C(=O)N(C)CC(=O)Nc4cccc(F)c4)cc3c2C1 (stereo unspecified) | 2.56% | –
CN(Cc1cnccn1)C(=O)c1cc(COc2cccc(C(F)(F)F)c2)on1 | 4.98% | –
CCN(CC)S(=O)(=O)c1ccc(N2CCCC2)c(NC(=O)c2ccc([N+](=O)[O-])o2)c1 | -12.4% | –
CN(C(=O)c1cccc(NC(=O)C2CCN(C(=O)OC(C)(C)C)CC2)c1)C1CCC1 | -22.6% | –
O=C(NC1CCCC1)C(=O)c1c[nH]c2ccccc12 | 19.9% | –
C=CCNC(=O)c1ccccc1NC(=O)c1ccc(Cl)c(S(=O)(=O)Nc2cccc(C)c2C)c1 | – | 9.2 µM (active)
O=C(N/N=C/c1cccnc1)c1ccc(NC(=O)c2ccc(F)cc2)cc1 | -14.3% | –
CC(=O)c1c(C)[nH]c(C(=O)COC(=O)c2cccs2)c1C | -11.4% | –
Cc1cccc(Nc2nc(NCCO)nc(N3CCCC3)n2)c1 | -11.3% | –
CCC(=O)Nc1nc2ccccc2n1Cc1ccccc1C | -17.9% | –
CC(=O)c1c(C)[nH]c(C(=O)OCC(=O)Nc2c(C)cccc2C)c1C | – | 13 µM (active)
O=C(c1cccs1)c1cn(CCOc2ccc(Cl)cc2)c2ccccc12 | -11% | –
COc1cc(C2c3c(oc4ccccc4c3=O)C(=O)N2c2nc(C)c(C)s2)ccc1O (stereo unspecified) | -0.391% | –
CCOC(=O)c1cnc(-n2nc(C)cc2C)nc1NNc1cc(C)nc(-c2ccccc2)n1 | – | 4.11 µM (active)
CC1CCN(C(=O)c2ccc3c(c2)NC(=O)CN3)CC1 | -7% | –
CCOC(=O)c1ccc(NC(=O)c2nc[nH]c2C(=O)NCc2ccccc2)cc1 | -19.4% | –
CN1C(c2ccc(F)cc2)=CS/C1=C(/C#N)c1nnc2n1-c1ccccc1SC2 | -26.9% | –
CC(C)NC(=O)C1CCC(Cn2c(=O)c3sccc3n(Cc3ccc(F)cc3)c2=O)CC1 (stereo unspecified) | 13.5% | –

Structure (SMILES) | activity change, negative = inhibition | Potency
CCOc1ccccc1NC(=S)C(=C([O-])c1ccc2c(c1)OCCO2)[n+]1ccc(CC)cc1 | 4.22% | –
COc1ccc(NC(=O)CNC(=O)Cc2ccccc2)cc1OC | -12.4% | –
COc1cccc(CNC(=O)CCC(=O)N2CC3CCCN3c3ccccc32)c1 (stereo unspecified) | -3.25% | –
CC1(C)O[C@@H]2CC3C4C[C@H](F)C5=CC(=O)C=CC5(C)C4C(O)CC3(C)[C@]2(C(=O)CO)O1 (stereo partly specified) | – | 0.0046 µM (active)
CC1CCN(S(=O)(=O)c2ccc3c(ccn3CCC(=O)NCc3ccc(N(C)C)cc3)c2)CC1 | -6.81% | –
CCOc1ccccc1NC(=O)Cn1nnc(C(=O)Nc2ccc(C)c(C)c2)c1N | 5.62% | –
CCc1ccc(-n2c(SCc3cc(=O)n4cc(Br)ccc4n3)nc3[nH]ncc3c2=O)cc1 | – | 16.4 µM (active)
Cc1ccc(SCC(=O)N2CCN(c3ccc(F)cc3)CC2)cc1 | -9.47% | –
COc1cc(F)c(S(=O)(=O)N2CCCN(S(=O)(=O)c3ccc(N)cc3)CC2)c(F)c1 | -10% | –
COc1cc(/C=C/C(=O)Nc2ccc(OC)c(S(=O)(=O)N3CCOCC3)c2)ccc1OCC#N | – | 9.2 µM (active)
CC1CCCN(C(=O)CN2C(=O)c3ccccc3S2(=O)=O)C1 (stereo unspecified) | -11.1% | –
CCCNC(=O)C(CC)n1nc(CC)n2c(cc3oc(C)cc32)c1=O (stereo unspecified) | -22.5% | –
CCCCNS(=O)(=O)c1ccc2nc(SCC(=O)Nc3cc(C)cc(C)c3)[nH]c2c1 | – | 13 µM (active)
C/C(=N\NC(=O)Cc1ccc(Cl)cc1)c1ccccn1 | – | 3.26 µM (active)
CN(C)c1ccc(Nc2c3c4c(cccc4n(C)c2=O)C(=O)c2ccccc2-3)cc1 | – | 8.2 µM (active)
CCCS(=O)(=O)N1CCCC(C(=O)N2CCN(c3ccccc3)CC2)C1 (stereo unspecified) | 7.07% | –
CC(=O)N1c2ccc(S(=O)(=O)N3CCC(C(=O)N4CCN(c5ccccc5)CC4)CC3)cc2CC1C (stereo unspecified) | -2.49% | –
CC(C)(C)C(=O)Nc1cccc(-c2ccc[nH]2)n1 | 12.1% | –
Cc1ccc(CNC(=O)CSc2c3c(nc4cc(Cl)ccc24)CCCC3)cc1 | 8.77% | –
COc1ccc2c(c1)c(=Cc1ccc(N(C)C)cc1)c1cc(-c3ccccc3)[n+](C)n12 | – | 16.4 µM (active)
CCC1(C)Cc2c(sc3nc4n(c(=O)c23)CCCS4)CO1 (stereo unspecified) | 1.02% | –
CC[C@]12c3[nH]c4ccc(Cl)cc4c3CCN1C(=O)[C@@H](CC(=O)NCCN1CCOCC1)C[C@@H]2C(=O)N1CCN(C(=O)C2CC2)CC1 | 14.3% | –
Cc1ccc(-c2nnc3ccc(SCC(N)=O)nn23)cc1 | -2.48% | –
O=C(Nc1ccc(NC(=O)c2ccc3c(c2)OCO3)cc1)c1cccc(Cl)c1 | 3.66% | –
